The values that follow come from PubChem BioAssay (NCI).

Structures are written as SMILES. Compounds without any hit were thinned out: in the full panel of roughly 83,000, 20% have a hit.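 Single-dose data. Exposure time 48 hours. Values below 10 considered active.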 Unmarked numbers belong to inactive results. Activity calls are given as the source filed them.

Among the test systems are T-47D breast; BT-549 breast; MDA-MB-435 melanoma; SW-620 colon; MCF7 breast; HCT-116 colon; KM12 colon; HCC-2998 colon.
Common to all, as to experiment: NCI-60 one-dose screen, 48 h (100 = growth as untreated, 0 = no growth, -100 = all killed)
Details in all cases: 10 µM unless noted

Take `CCN(CC)S(=O)(=O)c1ccc(S(=O)(=O)N2CCC[C@@H](C(=O)N3CCN(c4nc(C(C)C)no4)CC3)C2)cc1`: the growth with T-47D breast is 43.1%; in the test with BT-549 breast it was 62.9%; in the test on MDA-MB-435 melanoma, 55.7%; with SW-620 colon, 79.5%; in the test with MCF7 breast, 50.7%; in the test with HCT-116 colon, 51.8%. Moreover, the growth in the test on KM12 colon is 77.4%.

For the compound `O=C1/C(=C/c2cn(-c3ccccc3)nc2-c2ccccc2)SC(=S)N1C1CCCCC1`, the growth in the test on T-47D breast was 97%; with BT-549 breast it was 114%; in the test on MDA-MB-435 melanoma it was 98.8%; in the test with SW-620 colon, 96%; in the test on HCT-116 colon, 90.1%; in the test on HCC-2998 colon it was 108%.

On to `N=C(N)c1ccc(-c2ccc(-c3ccc(Cl)c(Cl)c3)s2)nc1`, for which the growth in the test with T-47D breast was 56.2%; in the test on BT-549 breast, 87.5%; with SW-620 colon, -56.6% (active); in the test with MCF7 breast, -64.6% (active); with HCT-116 colon, -50.8% (active); in the test on HCC-2998 colon, -61.9% (active). For the same compound, the growth in the test on KM12 colon is -74.6% (active).

Regarding `COc1ccc(-c2nc3c(ncc4ccc(=O)[nH]c43)s2)cc1`, the growth was 78.7% in the test on T-47D breast; 86.4% in the test on BT-549 breast; 66.5% with SW-620 colon; 62.5% in the test on MCF7 breast; 79.2% with HCT-116 colon; 91% with HCC-2998 colon. The growth with KM12 colon is 64.8%.

Regarding `C=CCSc1nnc(NC(=O)CCl)s1`, the growth was 90.3% in the test with T-47D breast; 79% in the test with BT-549 breast; 105% with SW-620 colon; 90.1% in the test with MCF7 breast; 86.3% in the test with HCT-116 colon; 95.3% in the test with KM12 colon.

On to `CCn1c(SCC(=O)N/N=C(\C)c2ccc(Cl)cc2)nc2c1c(=O)n(C)c(=O)n2C`, for which the growth in the test with T-47D breast was 98.3%; in the test with BT-549 breast, 99%; with SW-620 colon, 95.1%; with MCF7 breast it was 95.8%; in the test with HCT-116 colon, 102%; with HCC-2998 colon, 102%. For the same compound, the growth in the test with KM12 colon is 101%.

Turning to `COc1c(C(=O)Nc2ccc(C)c(Br)c2)ccc2ccccc12`, the growth in the test on T-47D breast was 88.9%; with BT-549 breast, 101%; in the test with SW-620 colon it was 81.1%; in the test with MCF7 breast, 96%; with HCT-116 colon, 96.5%; in the test with HCC-2998 colon it was 99.9%. Besides, the growth in the test with KM12 colon was 81.2%.

Take `O=C1/C(=C\c2ccc3nccnc3c2)SC(=S)N1CCc1ccc(O)cc1`: the growth with T-47D breast is 50.4%; in the test on BT-549 breast, 96.5%; in the test on SW-620 colon, 98.2%; in the test on MCF7 breast, 41.9%; in the test on HCT-116 colon it was 94.8%; in the test with KM12 colon it was 52.1%.

As to `Cc1ccc(-c2nc([P+](c3ccccc3)(c3ccccc3)c3ccccc3)c(S(=O)(=O)c3ccc(C)cc3)o2)cc1`, the growth with T-47D breast is 18.6%; in the test with BT-549 breast, 8.67% (active); in the test on SW-620 colon, -70.3% (active); with MCF7 breast, 13.5%; in the test on HCT-116 colon it was -68.6% (active); in the test with HCC-2998 colon, 38.3%. Further, in the test on KM12 colon, the growth is 18.8%.

With `CCCCCCCCCCC(CN(CC)CC)C(O)c1ccccc1` (stereo not given), the growth in the test on T-47D breast was 3.27% (active); in the test with BT-549 breast, 61.7%; with SW-620 colon, 32.1%; in the test with MCF7 breast, 1.87% (active); with HCT-116 colon, 20.7%; with HCC-2998 colon, -19.4% (active). In addition, the growth with KM12 colon was 8.29% (active).

For `C#CCOC(=O)/C=C/c1cn(-c2ccccc2)nc1-c1ccc(OC)cc1`, the growth is 88.3% in the test on T-47D breast; 108% with BT-549 breast; 112% with SW-620 colon; 79.1% in the test with MCF7 breast; 74.8% with HCT-116 colon; 105% in the test on HCC-2998 colon. Further, in the test on KM12 colon, the growth was 96.9%.

`O=C(Nc1ccc(Oc2cccc(F)c2)c(Cl)c1)c1cccnc1`: the growth in the test on T-47D breast is 33.5%; with BT-549 breast it was 48.6%; with SW-620 colon it was 25.8%; with MCF7 breast it was 19.6%; in the test with HCT-116 colon it was 33.7%; in the test with HCC-2998 colon, 57.7%. The growth with KM12 colon is 29.3%.

With `Cc1ccc(NC(=O)Cn2cc(CN3CCN(c4ccnc5cc(Cl)ccc45)CC3)nn2)cc1`, the growth was 86.5% with T-47D breast; 81.5% in the test with BT-549 breast; 88.6% in the test on SW-620 colon; 79.4% with MCF7 breast; 96.9% in the test with HCT-116 colon; 97.3% in the test on HCC-2998 colon. Also, in the test on KM12 colon, the growth was 85.8%.

In the case of `COc1ccc(C(=O)C/C(=C\c2ccc(Cl)cc2)C(=O)NCc2ccccc2)cc1`, the growth with T-47D breast was 65.3%; in the test with BT-549 breast, 110%; in the test on MDA-MB-435 melanoma, 68.8%; in the test on SW-620 colon, 98.2%; in the test on HCT-116 colon, 82.5%; in the test on KM12 colon, 99.7%.

`COc1ccc2c(c1)c(-c1nc(-c3c[nH]c4ccncc34)cs1)cn2C`: the growth in the test with T-47D breast was -49.6% (active); in the test on BT-549 breast it was 77.3%; in the test with SW-620 colon it was -63.9% (active); in the test on MCF7 breast, -68.9% (active); in the test with HCT-116 colon, -88.3% (active); in the test on HCC-2998 colon it was -73.5% (active). Further, in the test with KM12 colon, the growth was -88.9% (active).

`COCCNC(=O)Nc1ccc2nc(-c3cccs3)c(-c3cccs3)nc2c1`: the growth with T-47D breast was 58.1%; in the test on BT-549 breast it was 94.4%; in the test with SW-620 colon, 89.2%; in the test on MCF7 breast, 78.9%; with HCT-116 colon, 92.7%; in the test with HCC-2998 colon, 101%. The growth in the test on KM12 colon was 95.2%.

Take `CCOC(=O)c1ccc(NC(=O)c2nc(-c3cc(OC)c(OC)c(OC)c3)n(-c3ccc(Cl)cc3)n2)cc1`: the growth in the test on T-47D breast was 77.6%; in the test with BT-549 breast, 74.6%; in the test on SW-620 colon, 105%; in the test on MCF7 breast, 86.7%; in the test on HCT-116 colon, 87.8%.

With `O=C(O)c1cn(C2CC2)c2cc(N3CCN(C(=O)N(c4ccccc4)c4nc(-c5ccccc5)cs4)CC3)c(F)cc2c1=O`, the growth with T-47D breast was 11.4%; in the test on BT-549 breast it was -13% (active); in the test with SW-620 colon, 20.7%; in the test on MCF7 breast, 6.99% (active); in the test on HCT-116 colon it was 5.04% (active); in the test with HCC-2998 colon it was 16.5%. Also, the growth in the test on KM12 colon is 5.03% (active).
